JMJD2A Tudor – blocks the human JMJD2A Tudor domain; O75164; Potency, µM (doses to about 114 µM), usual class: inhibitors; AID 504339; AlphaScreen JMJD2A-Tudor / H3K4me3 peptide binding; 390,000 compounds, 4.4% hits; note: nearly all actives have a fitted effect of over 50% in size
L3MBTL1 block – L3MBTL1 (human) inhibition | Q9Y468 | AlphaScreen L3MBTL1–H3K9me1 peptide binding | Potency, µM (titrated, usually from 57.1 µM), actives largely listed as inhibitors | 230,000 compounds, 0.66% hits | AID 485360; note: nearly all actives have a fitted effect of over 60% in size
Target sequence (Q9Y468 whole entry, looked up): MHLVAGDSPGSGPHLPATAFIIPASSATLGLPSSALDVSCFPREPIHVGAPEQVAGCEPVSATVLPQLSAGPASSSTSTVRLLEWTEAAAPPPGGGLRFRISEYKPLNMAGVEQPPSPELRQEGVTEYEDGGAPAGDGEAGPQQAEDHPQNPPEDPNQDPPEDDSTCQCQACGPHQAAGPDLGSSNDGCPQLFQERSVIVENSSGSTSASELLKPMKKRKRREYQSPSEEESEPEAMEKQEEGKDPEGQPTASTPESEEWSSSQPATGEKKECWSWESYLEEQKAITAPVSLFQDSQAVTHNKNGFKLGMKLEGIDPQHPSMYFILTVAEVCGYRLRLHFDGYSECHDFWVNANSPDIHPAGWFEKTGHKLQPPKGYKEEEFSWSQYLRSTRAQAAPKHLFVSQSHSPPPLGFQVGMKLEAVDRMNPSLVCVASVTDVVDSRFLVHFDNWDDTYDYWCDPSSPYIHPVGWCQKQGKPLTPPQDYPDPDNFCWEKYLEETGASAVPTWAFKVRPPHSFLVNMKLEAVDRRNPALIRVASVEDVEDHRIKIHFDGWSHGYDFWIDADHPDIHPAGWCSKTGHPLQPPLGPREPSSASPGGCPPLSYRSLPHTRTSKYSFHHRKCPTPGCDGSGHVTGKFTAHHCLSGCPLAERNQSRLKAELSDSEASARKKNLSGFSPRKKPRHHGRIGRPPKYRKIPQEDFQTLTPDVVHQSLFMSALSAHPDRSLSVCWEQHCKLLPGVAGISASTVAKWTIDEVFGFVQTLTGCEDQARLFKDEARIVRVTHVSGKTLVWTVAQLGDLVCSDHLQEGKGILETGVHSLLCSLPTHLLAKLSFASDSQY
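AlphaScreen proximity signal between nickel-chelate acceptor and streptavidin donor beads (final 10 ug/mL) reports binding of 50 nM L3MBTL1 to 75 nM biotin-H3 K9me1 peptide; complex incubated with compounds 30 min at room temperature; cefsulodin titration as control.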
HP1b binding inh – inhibitors of HP1-beta chromodomain binding to methylated histone tails | P83916 | AlphaScreen HP1-beta / biotin-H3K9me3 peptide binding | Potency, µM (titrated, usually from 114 µM), most hits filed as inhibitors | 390,000 compounds, 0.56% hits; note: nearly all actives have a fitted effect of over 70% in size
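HP1-beta protein (50 nM final) preincubated 30 min at room temperature with biotinylated H3(1-18)K9me3 peptide (50 nM) in PBS pH 7.4, 0.01% Tween-20, then compound added for 30 min. AlphaScreen streptavidin donor/nickel chelate acceptor beads (10 ug/mL final), 30 min dark, luminescence read.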
G9a block – blocks human histone lysine methyltransferase G9a | 350,000 compounds, 8.8% hits | G9a H3K9 monomethylation, AlphaScreen, 2 h | Potency, µM (series often up to 102 µM), most hits filed as inhibitors | AID 504332 | Q96KQ7; note: nearly all actives have a fitted effect of over 75% in size
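Step 1: enzyme (final 20 nM) with compound, 15 min RT. Step 2: substrate peptide 500 nM and SAM 20 uM, 2 h RT. Step 3: anti-H3K9me1 antibody and AlphaScreen beads, 10 min, then plate read.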
BAZ2B block – BAZ2B (human) inhibition. Q9UIF8. AlphaScreen BAZ2B-H3K14Ac peptide displacement. Potency, µM (highest dose often 114 µM), usual class: inhibitors. 360,000 compounds, 4.4% hits. AID 504333; note: nearly all actives have a fitted effect of over 60% in size
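Inhibition is scored as reduced AlphaScreen emission. The BAZ2B/b-H3(5-23)K14Ac complex (50 nM each) in PBS pH 7.4, 0.01% Tween-20 meets compound (up to 110 uM) for 30 min at RT before bead addition.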
Numbers stand for hits; – = inactive; ? = inconclusive; · = not tested or not shown; ! = a repeat was not active; [ ] = remark or other dose. Rows were chosen to be rich in hits. Some 11% of all compounds tested hit in one or more screens of this group. Calls come from the whole dose curve; as a rule, active = well fitted inhibition curve with a large enough effect; inconclusive = small, poorly fitted or top-dose-only effect; inactive = no such curve, though single readings can be large or run the other way.

SMILES	JMJD2A Tudor	L3MBTL1 block	HP1b binding inh	G9a block	BAZ2B block
COc1cc2[nH]c(=O)n(CCCCCC(=O)NCCCN3CCOCC3)c(=O)c2cc1OC	–	·	–	–[12.7 µM]	–
CCOc1ccc(CNC(=O)c2sc3ncnc(N(C)C4CCCCC4)c3c2C)cc1	–	·	–	–	–
COc1ccc(C(=O)Nc2ccc(NC(=O)C3CC3)nc2)cc1	–	·	–	–	–
Cc1cc(C)nc(NC(=O)/C=C/c2ccccc2Cl)n1	–	–	–	–	–
Cc1ccc(NC(=O)Nn2cnnc2)c(C)c1	–	·	–	–	–
CC(Sc1nncn1C)C(=O)Nc1ccc2ccccc2c1 (stereo not given)	–	–	–	8.9µM	–
Cc1ccccc1-c1n[nH]c(=S)n1/N=C/c1c(C)nn(-c2ccccc2)c1C	?	–	–	1µM	–
CCc1ccc2c(CN3CCN(S(=O)(=O)c4ccccc4F)CC3)cc(=O)oc2c1	–	–	–	·	·
Cc1ccc(-c2nc(CNC(=O)c3ccco3)cs2)cc1	–	·	–	50µM	–
Cc1ccc(NS(=O)(=O)c2cc3c(cc2-c2ccccc2)NC(=O)CO3)cc1C	–	·	·	·	·
CCC1CCCCN1C(=O)COc1ccc2c(c1)OCO2 (stereo not given)	–	·	–	71µM	–
CCOc1ccc2cc(C#N)c(SCC(=O)N3CCOCC3)nc2c1	–	–	–	50.1µM	–
Cc1ccc(-n2c(=O)c3cc4c(=O)n(-c5ccc(C)c(C)c5)c(=O)c4c(C(=O)c4ccc(C(=O)O)cc4)c3c2=O)cc1C	12.6µM	·	?	·	10µM
O=C1CCc2cc(S(=O)(=O)Nc3ccc(Cl)cc3)ccc2N1	–	·	·	·	·
CCOC(=O)c1c(NC(=O)C(C)Sc2cn(CCNC(=O)c3ccccc3OC)c3ccccc23)sc2c1CCC2 (stereo not given)	–	·	–	?	8.91µM
CCCn1c(N)c(C(=O)CN(C)CC(=O)Nc2ccccc2C(F)(F)F)c(=O)[nH]c1=O	–	–	–	–[2.33 µM]	–
O=C(CCN1CCCC1)Nc1ccc(Br)cc1	–	–	–	20µM	–
Cc1csc2nc(-c3cccc(NC(=O)c4cccc(F)c4)c3)cn12	–	·	–	–	–
CCCC12CN3CC(C)(CN(C1)C3c1ccc(OCc3ccccc3)cc1)C2=O (stereo not given)	–	·	–	–	–
c1coc(-c2nnc(NC3=NCCC3)o2)c1	–	–[11.4 µM]	–	–[12.7 µM]	–
Cc1ccc(S(=O)(=O)CCC(=O)Nc2cc(Cl)ccc2-n2cncn2)cc1	–	–	–	56µM	–
Cc1nc(N2CCCCC2)sc1C(=O)c1ccc(SCCO)c([N+](=O)[O-])c1	13µM	·	?	40µM	40µM
O=C(O)c1ccccc1N/N=C/c1cc(Br)cc(Br)c1O	?	–	–	·	44.7µM
COc1cc2cc3c(N)c(C(=O)NCc4ccco4)sc3nc2cc1OC	–	–	–	28.2µM	–
CC(C)Oc1ccc(OCCn2c(=S)[nH]c3c(N)ncnc32)cc1	5.6µM	·	?	2.5µM	–
SMILES	JMJD2A Tudor	L3MBTL1 block	HP1b binding inh	G9a block	BAZ2B block
CCN1CCN(C2=C(NS(=O)(=O)c3ccc(C)cc3)C(=O)c3ccccc3C2=O)CC1	–	·	–	39.8µM	?
Cc1cc2c(c(=O)n1CCCn1ccnc1)C(c1ccco1)C(C#N)=C(N)O2 (stereo not given)	–	–	–	?	–
Cc1cccc2sc(N(CCCN(C)C)C(=O)CCc3ccccc3)nc12	?	–	–	?	–
CCOC(=O)C1=C(O)C(=O)C(C(=O)OCC)C1 (stereo not given)	10µM	·	?	·	·
C#CCOCCOCCOCCNc1nc(N2CCN(C(=O)[C@H](CCC(=O)O)n3cc(C(N)Cc4ccc(O)cc4)nn3)CC2)nc(N2CCN(C(=O)[C@H](Cc3cc4ccccc4[nH]3)n3cc(C(N)[C@H](C)CC)nn3)CC2)n1 (stereo not given in full)	45µM	?	–	–[12.7 µM]	50µM
CCC(Oc1ccccc1F)C(=O)Nc1c(C(=O)c2ccccc2)oc2ccccc12 (stereo not given)	–	·	–	–	–
COc1ccc(Cl)cc1NC(=O)CSc1nnc(Cc2cccn2C)n1-c1ccc(F)cc1	?	–	–	45µM	?
COC(=O)c1sc2cccc(F)c2c1S(=O)(=O)N1CCN(c2ccc(F)cc2)CC1	–	·	–	?	–
CCOC(=O)C1Cc2cc3c(cc2C1=O)CC(C(=O)OCC)C3=O (stereo not given)	·	–	·	35µM	–
CCCOc1ccc(C2c3c(oc4ccccc4c3=O)C(=O)N2CCN(CC)CC)cc1OC (stereo not given)	–	–	–	50.1µM	–
O=C(c1ccc(F)cc1)C1CCN(CCn2c(=O)[nH]c3ccccc3c2=O)CC1	–	–	–	0.79µM!	?
Cc1onc(-c2c(Cl)cccc2Cl)c1NC(=O)NNc1c(Cl)cncc1Cl	–	–	–	–	–
COc1cc(C2CC(=O)Nc3cc4c(cc32)OCCO4)cc(OC)c1O (stereo not given)	–	·	–	?	–
Cc1ccc(N(CC(=O)N2CCN(c3cccc(Cl)c3)CC2)S(=O)(=O)c2c(C)noc2C)cc1	–	·	–	–	·
COc1ccc2cc(C(c3nnnn3C3CCCC3)N3CCc4ccccc4C3)c(=O)[nH]c2c1 (stereo not given)	–	–	–	10µM	·
Cc1cc(S(=O)(=O)NCc2ccco2)c(C)cc1Cl	–	·	–	45µM	?
Cc1nc(-c2cccnc2)sc1C(=O)N/N=C/c1ccccc1Cl	–	·	–	·	–
CC1(C)CCC(C)(C)NC(=S)N1	–	–	–	–	–
CN(C)c1ccc2c(c1)C(=NO)c1ccccc1-2	39.8µM	·	44.7µM	·	·
Cc1cccn2c(=O)cc(CSc3nnc(NC(=O)COc4ccc(F)cc4)s3)nc12	–	·	–	–	–
Cc1ccc(NS(=O)(=O)c2cccs2)nc1	–	·	–	–	–
COc1cccc(-c2cc(C(=O)Nc3cc(Cl)ccc3O)on2)c1	?	·	–	13µM	?
O=C(Cn1nnc(-c2ccccc2)n1)N/N=C/c1cccc([N+](=O)[O-])c1	–	–	–	–	–
Cc1cc(C(=S)N2CCOCC2)c(C)n1-c1ccc(Cl)cc1	28.2µM	–	44.7µM	3.16µM	50.1µM
N#CC(C#N)=CC1=C2OC(c3ccccc3)=CC(c3ccccc3)=C2CCC1	2.24µM	·	2.82µM	?	?
CCOc1cc(-c2nn3cnnc3s2)cc(OCC)c1OCC	18µM	–	–	–	–
CCOc1ccccc1CN1CCC(n2nccc2NC(=O)C2CCCC2)CC1	?	·	–	–	?
CCC(C)c1ccccc1OCCCCN1CCCC1 (stereo not given)	3.2µM	?	–	?	?
COc1ccc(CC(=O)Nc2nc(-c3ccc(F)c(F)c3)cs2)cc1	–	·	–	–	–
CCCC(=O)Nc1nnc2n1CCS2	79µM	·	–	?	–
